# Rab9 prom act – Rab9 promoter activation. Huh7 Rab9 promoter-luciferase reporter, luminescence, 24 h. Potency, µM (highest dose often 9.22 µM), for inactives: top-dose activation, negative = inhibition, most hits filed as activators. 320,000 compounds, 2.8% hits. AID 485297; note: % of control where 0% means no effect; nearly all actives have a fitted effect of over 60% in size
#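 Luciferase signal after 10 min detection reagent at ambient indicates Rab9 promoter upregulation; stably transfected Huh7 cells were treated 24 h with compound in DMSO at 37 °C, 5% CO2.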
# SMN2 splice enh – enhancers of SMN2 splice variant expression; HEK293 SMN2-luciferase splicing reporter, luminescence, 30-36 h; Potency, µM (doses to about 46.1 µM), for the others: top-dose activity change, positive = activation, hits mostly activators; 210,000 compounds, 2.8% hits; note: % of control where 0% means no effect; nearly all actives have a fitted effect of over 55% in size
#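 HEK293 cells carry an SMN2 minigene-luciferase reporter in which exon 7 inclusion puts luciferase in frame. Cells were seeded at 2000 cells/well, attached for 10-12 hours, then exposed to compounds for 30-36 hours at 37C before ONE-Glo luminescence.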
# NPC1 prom act – activators of NPC1 promoter. Potency, µM (top dose mostly 9.22 µM), for the others: at the top dose activation, actives largely listed as activators. 320,000 compounds, 2.4% hits. Huh7 NPC1 promoter luciferase reporter, 24 h. AID 485313; note: % of control where 0% means no effect; nearly all actives have a fitted effect of over 60% in size
#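 In 1536-well qHTS, Huh7 cells harboring an NPC1 promoter–luciferase construct received compound for 24 h; activation was quantified by luminescence following luciferase reagent addition.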
# FLuc counter – firefly luciferase modulation, counter-screen for miR-21 project. 360,000 compounds, 6.9% hits. P08659. AID 588342. purified FLuc, Km substrates, luminescence inhibition. Potency, µM (highest dose often 57.5 µM), without a hit: at the top dose activity change, negative = inhibition, hits mostly inhibitors;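 note: plate controls were vehicle for no effect and reference inhibitor for full effect; nearly all actives have a fitted effect of over 55% in size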
# Target sequence (P08659 whole entry, looked up): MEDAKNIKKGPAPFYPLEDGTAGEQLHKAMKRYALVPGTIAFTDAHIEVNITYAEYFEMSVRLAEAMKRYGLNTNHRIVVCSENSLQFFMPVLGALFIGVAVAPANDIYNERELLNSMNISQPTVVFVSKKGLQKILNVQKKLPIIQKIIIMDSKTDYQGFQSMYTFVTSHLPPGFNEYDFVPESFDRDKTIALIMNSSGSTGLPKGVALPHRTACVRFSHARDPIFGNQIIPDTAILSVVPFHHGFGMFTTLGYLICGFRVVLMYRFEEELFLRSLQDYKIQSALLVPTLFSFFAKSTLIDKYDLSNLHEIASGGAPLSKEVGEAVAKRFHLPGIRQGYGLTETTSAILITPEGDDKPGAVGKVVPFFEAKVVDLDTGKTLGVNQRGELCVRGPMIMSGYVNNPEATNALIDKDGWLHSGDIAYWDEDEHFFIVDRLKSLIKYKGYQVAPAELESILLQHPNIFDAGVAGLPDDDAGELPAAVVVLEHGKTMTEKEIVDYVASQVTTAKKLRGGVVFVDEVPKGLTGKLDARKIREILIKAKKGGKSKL
#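 Biochemical qHTS of compounds, final roughly 60 µM downward over six points, against 10 nM purified firefly luciferase using Km concentrations of substrates (10 uM D-luciferin, 10 uM ATP) in Tris acetate pH 7.5 buffer; luminescence output.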
# Luc counter – Kinase-Glo luciferase inhibition (counter-screen). Potency, µM (doses to about 38.3 µM), without a hit: top-dose activity change, negative = inhibition, hits mostly inhibitors. 200,000 compounds, 0.28% hits. Kinase-Glo luciferase, ATP luminescence, 8 min; note: % is set by controls: 0 for no effect and ±100 for the full control effect; nearly all actives have a fitted effect of over 60% in size
#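 Compound is pinned into ATP-containing buffer (10 uM ATP, imidazole pH 7.2, 7 mM MgCl2). Kinase-Glo luciferase reagent is then added. Light output is recorded following an 8-min room-temperature incubation.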
# ELG1 genotox – induces genotoxicity in HEK293T cells with luciferase-tagged ELG1 | HEK293T ELG1-luciferase reporter, luminescence, 16 h | Potency, µM (top dose mostly 46 µM), for the others: top-dose activity change, positive = activation, usual class: activators | 330,000 compounds, 1.3% hits; note: % of control where 0% means no effect; nearly all actives have a fitted effect of over 60% in size
#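 Cells (2,000/well) expressing the ELG1-luciferase fusion are dosed by pin tool and kept 16 hr at 37 °C, 5% CO2. Signal comes from ONE-Glo luciferase reagent after 30 min at room temperature.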
# * = called active by the depositor; u = inconclusive; x = no result shown; [ ] = dose if it differs, or a comment. Compounds with a hit are over-represented: about 7.3% of the library has one in this group of screens. Calls come from the whole dose curve; as a rule, active = well fitted curve in the direction sought with a large enough effect; inconclusive = small, poorly fitted or top-dose-only effect, or another doubt; inactive = no such curve, though single readings can be large; an effect the other way counts as inactive or inconclusive. Potency is the fitted concentration of half-maximal effect.
SMILES,Rab9 prom act,SMN2 splice enh,NPC1 prom act,FLuc counter,Luc counter,ELG1 genotox
CCOC(=O)Cn1cncc1-c1ccc([N+](=O)[O-])cc1,u,u,23.4%,23.9µM*,-3.5%,17.1%
CCCn1c(C)cc(C(=O)COc2ncnc3sccc23)c1C,2.24µM*,11.2µM*,2.82µM*,8.49µM*,1.3%,u
O=C(/C=C/c1ccc(F)cc1)Nc1ccc(S(=O)(=O)Nc2ncccn2)cc1,0.9%,x,-1.1%,16.9µM*,x,3.0%
CCOc1ccc(OCc2cccc(C(=O)O)c2)cc1,-25.4%,0.0316µM*,-22.2%,0.0169µM*,11.2µM*,-28.8%
CCOc1ccccc1NC(=O)CCc1c(C)nc2c(c(C)nn2-c2ccccc2)c1C,x,5.3%,x,5.9%,x,x
COC(=O)c1sc2cccc(F)c2c1S(=O)(=O)Nc1ccc(N(C)C)cc1,x,x,x,-9.5%,x,x
CCOC(=O)c1ccc(NC(=O)CSc2ccc3ccccc3n2)cc1,x,x,x,-17.0%,x,x
Cc1ccc(NC(=O)N2C(=O)C3(OCCO3)c3ccccc32)cc1,2µM*,u,3.16µM*,u,-3.9%,u
Cc1ccc(C(=O)OCC(=O)NCCC2=CCCCC2)s1,-4.7%,13.2%,0.9%,-9.9%,0.8%,-1.3%
Cc1ccc2nc(-c3ccc(SCC(=O)O)nc3)[nH]c2c1,5.7%,18.0%,-3.0%,5.36µM*,-12.0%,2.0%
COC(=O)[C@H](COC(C)(C)C)NC(=O)O[C@@H]1C(=O)c2cc(OC)ccc2O[C@H]1c1cccc(OC)c1,x,9.2%,x,x,2.7%,x
O=C(CCN1C(=O)/C(=C/c2ccccc2)SC1=S)Nc1cccnc1,3.0%,x,-0.5%,-9.9%,x,-0.6%
Cc1cc(C)cc(NC(=O)c2cc(C)n(Cc3cccs3)c2C)c1,0.708µM*,x,1.12µM*,0.338µM*,x,u
COc1cccc(C(=O)O/N=C(\N)c2ccc([N+](=O)[O-])cc2)c1,29.4%,-1.4%,7.7%,2.39µM*,-1.1%,17.1%
COc1ccc(OC)c(CNC(=O)Cc2ccc(NC(=O)N3CCSc4ncccc43)cc2)c1,x,x,x,-12.8%,x,x
O=C(Nc1ccc2c(c1)OCO2)c1cccc(Cl)c1,2.24µM*,15.8µM*,3.16µM*,9.53µM*,u,u
CN(c1nnc(NC(=O)Nc2ccccc2C(F)(F)F)s1)C1CCCCC1,x,x,x,-5.4%,x,x
CCOC(=O)C1CCCN(C(=O)c2ccc3oc(CCc4ccccc4)nc3c2)C1 (centres undefined),30.0%,x,u,13.5µM*,x,11.6%
Cc1ccc(-c2nn(-c3ccc(F)cc3)c3c2cnc2cc(F)c(F)cc23)cc1,x,7.6%,x,-2.9%,x,x
Cc1ccc(C(=O)Nc2ccc(C(=O)N/N=C/c3c[nH]c4ccccc34)cc2)cc1,1.6%,9.9%,10.9%,u,6.0%,2.6%
N#Cc1ccccc1CSc1ccc(-c2nc3ccccc3[nH]2)cn1,21.3%,-57.8%,21.0%,19µM*,-24.2%,u
COC(=O)c1ccc2c(=O)n(CCCCCC(=O)N3CCN(c4cc(Cl)ccc4C)CC3)c(=O)[nH]c2c1,x,x,x,-11.3%,x,x
COCCN(CCOC)c1nc(C)nc2c1nc(-c1ccccc1)n2CCN1CCCC1,x,-5.5%,x,x,-2.4%,x
O=C(Nc1cnn(Cc2ccc(Cl)cc2Cl)c1)c1noc2c1CCc1ccccc1-2,x,-8.9%,x,-7.1%,x,x
Cc1cc(C)c2c(=O)n(CC(=O)N3CCC(Cc4ccccc4)CC3)sc2n1,-1.5%,-3.8%,1.3%,u,5.9%,-0.2%
SMILES,Rab9 prom act,SMN2 splice enh,NPC1 prom act,FLuc counter,Luc counter,ELG1 genotox
CC1=C2[C@H](/C=C(\C)C(=O)O)CC[C@@H](C)[C@H]2CC1,x,-1.0%,x,x,x,x
O=C(O)c1ccccc1Nc1ccc([N+](=O)[O-])cc1,u,7.08µM*,19.5%,u,-4.9%,-1.8%
Fc1ccccc1/C=N/Nc1ccc(Cl)nn1,u,x,u,10.7µM*,x,u
O=C(O)CCC(=O)Nc1cccc(-c2nc3ccccc3o2)c1,0.1%,x,0.9%,10.7µM*,x,0.5%
O=C(Nc1ccccc1)OC[C@H](CN1CCCCC1)OC(=O)Nc1ccccc1,x,-7.1%[20.6 µM],x,x,-1.4%[17.1 µM],x
COc1cccc(/C=C2\SC(=O)N(CC(=O)NCCCn3ccnc3)C2=O)c1,-0.7%,x,3.3%,23.9µM*,x,5.1%
